Screening data deposited in PubChem by National Center for Advancing Translational Sciences (NCATS).
HepG2 viability: HepG2 cytotoxicity, counter-screen for TGF-b inhibitors | 410,000 tested, 0.76% active | HepG2 CAGA-GFP viability, ATP luminescence, 18 h | AID 588856 | Potency, µM (top dose mostly 46.1 µM), inactives show at the highest dose activity change, negative = cytotoxicity, hits mostly cytotoxic
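CellTiter-Glo luminescence gave cytotoxicity after 18 hours at 37 degrees C. The cells were HepG2 CAGA-GFP in 1% FBS DMEM, stimulated with 500 pg/mL TGF-beta after compound addition. %Activity was normalised to no-cell wells (complete cell-killing) and DMSO (no toxicity), and curves were fitted and classified.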
TGFb inhibitor: blocks TGF-b signaling | HepG2 CAGA-GFP TGF-b/SMAD3 reporter, GFP fluorescence, 18 h; TGF-beta stimulated, 500 pg/mL final | 410,000 tested, 1.2% active | Potency, µM (titrated, usually from 46.1 µM), for inactives: top-dose activity, negative = inhibition, actives largely listed as inhibitors; note: % is set by controls: 0 for no effect and ±100 for the full control effect; nearly all actives have a fitted effect of over 65% in size
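Per well, imaged GFP fluorescence of HEPG2 CAGA-GFP cells gives the signal; cells get compound, then TGF-beta (500 pg/mL final), 18 h at 37 degrees C; %Activity versus -TGF-beta and +DMSO controls.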
KB-V1 cytotox: KB-V1 MDR subline cytotoxicity. Potency, µM (highest dose often 46.1 µM), usual class: cytotoxic. KB-V1 MDR cells viability, CellTiter-Glo, 72 h. 400,000 tested, 3.4% active; note: % is set by controls: 0 for no effect and ±100 for the full control effect; nearly all actives have a fitted effect of over 60% in size
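qHTS viability screen in drug-selected KB-V1 MDR cells: 72 h compound treatment at 37 degrees C, ATP luminescence end point.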
HT1080NT lethal: kills 2HG-producing HT-1080-NT fibrosarcoma cells | HT-1080-NT fibrosarcoma viability, CellTiter-Glo ATP luminescence, 48 h | Potency, µM (top dose mostly 46.1 µM), without a hit: top-dose activity, negative = less viability, actives largely listed as cytotoxic | 360,000 tested, 1.6% active | AID 686970;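 note: NT is the 2HG producing partner of a matched IDH1 knockdown line; 0% = DMSO-treated cells and -100% = media-only wells without cells; nearly all actives have a fitted effect of over 55% in size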
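750 cells/well, RPMI + 5% FBS; 2 h settle, compound pin-transfer, 48 h at 37 degrees C. CellTiter-Glo 10 min RT, luminescence. Normalized to DMSO and media-only wells.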
KB-3-1 tox: KB-3-1 parental cell cytotoxicity; KB-3-1 viability, CellTiter-Glo ATP luminescence, 72 h; Potency, µM (series often up to 46.1 µM), usual class: cytotoxic; 400,000 tested, 1.4% active; AID 1347075; note: % is set by controls: 0 for no effect and ±100 for the full control effect; nearly all actives have a fitted effect of over 60% in size
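Here the drug-naive KB-3-1 line serves as comparator for MDR sub-line selectivity; cells received compound titrations, 72 h at 37 °C, then CellTiter-Glo readout.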
HT1080 IDH1KD tx: kills HT-1080 cells with IDH1 knockdown. HT-1080 IDH1 knockdown viability, ATP luminescence, 48 h. Potency, µM (doses to about 46.1 µM), for the others: top-dose activity, negative = toxicity, usual class: cytotoxic. 360,000 tested, 2% active. AID 686971;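 note: 0% = DMSO wells and -100% = cell-free medium wells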
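Cytotoxicity counter-line: IDH1KD HT-1080, 48 h, CellTiter-Glo. Curves classed by r2, magnitude and activity.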
* = called active by the depositor; i = inactive; u = inconclusive; x = not tested or not shown; [ ] = remark or other dose. Most compounds without a hit are left out; they make up all but 6.6% or so of the library. Calls come from the whole dose curve; as a rule, active = well fitted curve in the direction sought with a large enough effect; inconclusive = small, poorly fitted or top-dose-only effect, or another doubt; inactive = no such curve, though single readings can be large; an effect the other way counts as inactive or inconclusive. Potency is the fitted concentration of half-maximal effect.

SMILES	HepG2 viability	TGFb inhibitor	KB-V1 cytotox	HT1080NT lethal	KB-3-1 tox	HT1080 IDH1KD tx
COCCCNC1=C(Cl)C(=O)c2ccccc2C1=O	-71%	u	u	u	u	-8%
Cc1ccc(NC(=O)N(Cc2c[nH]c3ccccc23)C2CCCCCC2)cc1C	-19%	u	u	x	i	x
CC(=O)OCC1OC(n2ccc3ccccc32)C(OC(C)=O)C(OC(C)=O)C1OC(C)=O (centres undefined)	0%	u	i	18%	i	22%
COc1ccc(NC(=O)CCc2c(C)nc3c(-c4ccccc4)c(C)nn3c2C)cc1Cl	0%	3%	i	x	i	x
Cc1ccc(NC(=O)COC(=O)c2ccccc2Cl)cc1S(=O)(=O)N(C)C	9%	-1%	i	-3%	i	-1%
Cc1ccc(-c2csc(=Nc3cccnc3)n2CCCn2ccnc2)cc1C	3%	-33%	7.3µM*	-6%	16µM*	-20%
FC(F)Oc1ccc(NC(=S)NNc2ccnc3cc(Cl)ccc23)cc1	-12%	-27%	u	26µM*	16µM*	21µM*
COc1ccc(C2CC(=O)N(Cc3ccc(F)cc3)c3ccccc3S2)cc1OC (centres undefined)	3%	-1%	16µM*	x	u	x
Cc1cccc(OCC(=O)NCc2ccc3c(c2)CCN3C(=O)c2ccccc2)c1	-1%	32%	i	x	i	x
COc1ccc(OC)c(N(CC(=O)N2CCN(c3cc(Cl)ccc3C)CC2)S(C)(=O)=O)c1	-25%	-3%	23µM*	u	i	u
COc1ccc(-c2noc(-c3ccc(N4CCN(C)CC4)c([N+](=O)[O-])c3)n2)cc1OC	11µM*	u	i	x	i	x
CN(C)CCCNC(=O)/C(=C\c1ccc(-c2cccc([N+](=O)[O-])c2)o1)NC(=O)c1ccccc1	-30%	u	i	u	i	u
Cc1ccc(NC(=S)Nc2ccc(OC(F)F)c(Cl)c2)cc1Cl	-45%	18µM*	21µM*	6%	21µM*	27%
COc1c(C)cc(Br)cc1C(=O)Nc1ccccc1N1CCN(C(=O)c2ccccc2)CC1	4%	1%	23µM*	15%	u	29%
CCCCNC(=O)C1CCC(Cn2c(=O)c3sccc3n(CC(=O)Nc3ccccc3)c2=O)CC1 (centres undefined)	10%	2%	i	x	i	x
Cc1nn(C)c(C)c1NC(=O)CCl	-30%	2%	i	u	12µM*	u
C=CCN1C(c2cccc(C(F)(F)F)c2)=CS/C1=C(/C#N)c1nnc(N2CCOCC2)n1-c1ccccc1	-27%	u	4.1µM*	3%	u	-4%
COc1cccc(C(=O)NCCS(=O)(=O)N2CCC(C)CC2)c1	-3%	-16%	23µM*	17%	i	8%
Nc1nc(N)c2nc(CNc3ccc(C(=O)NC(CCC(=O)O)C(=O)O)cc3)cnc2n1 (centres undefined)	-37%	4%	i	x	i	x
COCCNC(=S)NC(=O)CC12CC3CC(CC(C3)C1)C2	-17%	-57%	16µM*	-12%	i	-14%
COc1cc2c(cc1OC)C(COc1ccccc1OC)N(C(=O)COc1ccc(Cl)cc1)CC2 (centres undefined)	-34%	3%	21µM*	x	i	x
CCC(=O)N1Cc2cc(C(=O)Nc3nccs3)nc(-c3cccc(-c4ccccc4OC)c3)c2[C@@H]1CCO	x	x	23µM*	u	i	-11%
COc1ccc(NC(=O)CSc2ncc3c(n2)-c2ccccc2N(Cc2ccc(C)cc2)S3(=O)=O)cc1Cl	-11%	-13%	i	x	i	x
Cc1ncc(CO)c2c1Oc1nc(-c3ccccc3)nc(SCC(=O)Nc3cccc(O)c3)c1C2	-39%	13µM*	i	-19%	u	7%
CCN(CC(=O)Nc1c(F)cccc1F)C(=O)CCC(=O)c1ccc(F)cc1	5%	-20%	i	3%	i	0%
SMILES	HepG2 viability	TGFb inhibitor	KB-V1 cytotox	HT1080NT lethal	KB-3-1 tox	HT1080 IDH1KD tx
COc1ccc(OCC(=O)N2CCC(c3nc4ccccc4s3)CC2)cc1	-39%	u	u	x	u	x
Nc1c(C(=O)NCc2ccc(Cl)cc2)sc2nc3c(c(C(F)(F)F)c12)CCC3	-9%	-1%	15µM*	14%	i	10%
O=c1[nH]c2ccc(Cl)cc2c(-c2ccccc2)c1N1CCN(c2ccccn2)CC1	-3%	-17%	13µM*	0%	i	3%
C=CCOc1ccc(CN(C)CC(O)COc2cccc3ccccc23)cc1 (centres undefined)	13µM*	18µM*	i	u	i	u
Cc1c(C(=O)NCc2ccc(C(C)C)cc2)sc(=O)n1Cc1ccc(S(=O)(=O)N(C)C)cc1	-11%	1%	2.6µM*	-15%	u	u
COc1ccc(NC(=O)CSc2nc3c(oc4ccccc43)c(=O)n2Cc2ccco2)cc1Cl	-23%	-18%	x	x	x	x
COc1cc(CCC(=O)Nc2cccc(C(F)(F)F)c2)cc(OC)c1OC	13%	-5%	i	12%	i	9%
CC(C)(C)n1ncc2c(=O)n(Cc3cccc(Cl)c3Cl)cnc21	-6%	5%	x	x	x	x
CCn1c(SCC(=O)OCc2ccccc2)nnc1-c1ccco1	-31%	-14%	i	4%	i	-5%
Fc1ccc(/C=C/c2nccc3ccccc23)cc1	-23%	-9%	i	x	18µM*	x
O=C(Cn1nc(CNc2ccc(Cl)cc2)[n+]2c1CCCCC2)c1ccc(Br)cc1	-37%	0%	i	-13%	u	-19%
O[C@H]1C[C@H](c2ccccc2)N(CC2CCCCC2)C[C@@H]1n1cc(C2CC2)nn1	-132%	u	i	u	u	u
O=[N+]([O-])c1cncc([N+](=O)[O-])c1Nc1cccc(O)c1	-29%	u	23µM*	-22%	u	-16%
Cc1cccc(NC(=O)COc2cccc3c2CCN(C)C3=O)c1C	-4%	62%	u	4%	i	-10%
COC(=O)c1nc(-c2ccccc2)oc1N(C)C	-3%	-10%	16µM*	9%	i	17%
c1ccc(CN2C3=NCCN3c3ccccc32)cc1	-14%	-10%	i	-1%	i	0%
